Screens (PubChem)
Rows were chosen to be rich in hits. Some 10% of all compounds tested hit in one or more screens of this group.
Lamin A splicing: qHTS Assay for Modulators of Lamin A Splicing. HeLa LMNA splicing GFP/RFP minigene ratio, 48 h. Potency, µM (titrated, usually from 46.1 µM), most hits filed as inhibitors. 200,000 compounds, 0.01% hits; active means well fitted inhibition curve with a large enough effect in the signal ratio, with a control signal flat, not every such curve was filed as active; inconclusive means small, poorly fitted or top-dose-only effect, or effect the other way, or a change in a side signal; the % refers to the signal ratio
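Read-out is the ratio of GFP to DsRed2 object intensity, acquired by 488 nm laser-scanning cytometry on HeLa lamin A-EGFP minigene reporter cells. Compound incubation 48 hrs at 37 °C in Opti-MEM with 2% FBS; DMSO 0.5% final.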
IMPase cell inh: qHTS Assay for Identifying the Cell-Membrane Permeable IMPase Inhibitors. CHO-M1 cells, IP1 accumulation, HTRF TR-FRET ratio. 120,000 tested, under 10 active. inhibition (IP1 accumulation), % at 46.1 µM; active means well fitted curve in the direction sought with a large enough effect in the signal ratio, not every such curve was filed as active; inconclusive means small, poorly fitted or top-dose-only effect, or a change in a side signal; inactive means no such curve, though single readings can be large or run the other way; the % refers to the signal ratio;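 further: cells stimulated with carbachol in lithium chloride buffer; higher means more IMPase inhibition seen as more IP1 and lower FRET ratio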
Target sequence (P97697 whole entry, looked up): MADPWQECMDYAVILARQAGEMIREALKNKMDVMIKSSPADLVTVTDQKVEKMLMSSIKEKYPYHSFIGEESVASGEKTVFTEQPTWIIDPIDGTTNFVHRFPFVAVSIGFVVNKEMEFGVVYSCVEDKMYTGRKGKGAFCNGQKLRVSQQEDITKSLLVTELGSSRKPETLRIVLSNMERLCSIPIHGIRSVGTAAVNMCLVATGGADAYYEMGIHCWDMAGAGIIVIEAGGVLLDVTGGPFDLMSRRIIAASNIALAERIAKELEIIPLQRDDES
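Elevated IP1 in lysates lowers TR-FRET signal (665/620 ratio and 620 channel reported). Cells were CHO-M1, given carbachol (50 uM as added) plus 50mM LiCl, pH 7.4, 30 min, 37C; compounds titrated up to 46 uM; AC50 by Hill equation.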
Luc counter: Counterscreen for Luciferase (Kinase-Glo TM) Inhibition | AID 1379, 2008 | Kinase-Glo luciferase, ATP luminescence, 8 min | 200,000 compounds, 0.28% hits | Potency, µM (doses to about 38.3 µM), hits mostly inhibitors; active means well fitted inhibition curve with a large enough effect; inconclusive means small, poorly fitted or top-dose-only effect; further: nearly all actives have a fitted effect of over 60% in size
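Kinase-Glo luciferase light output from ATP and luciferin was measured with 10 uM ATP, within the enzyme's linear range. Buffer: 50 mM imidazole pH 7.2, 50 mM KCl, 7 mM MgCl2, 0.01% Tween 20, 0.05% BSA; luminescence read after 8 min at ambient temperature.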
PNC assembly inh: High Content Assay for Compounds that inhibit the Assembly of the Perinucleolar Compartment; 140,000 compounds, 3.1% hits; AID 2417, 2010; PC3M PTB-GFP, PNC prevalence imaging, 16 h; stronger effect = lower value; activity change (PNC), negative = inhibition, % at 10 µM;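 active means readout at or below -70, meaning at least 70% loss of cells showing the perinucleolar compartment, a nuclear body marking cancer cells; inconclusive means readout between -30 and a set limit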
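Compounds are pinned in duplicate onto adhered PC3M cells stably expressing GFP-tagged PTB and incubated 16 h at 37 C. Cells are then fixed, nuclei stained with Hoechst, and PNC-positive cells counted.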
ALDH1A1 block: qHTS Assay for Inhibitors of Aldehyde Dehydrogenase 1 (ALDH1A1). AID 1030, 2008. Aldehyde dehydrogenase 1A1 (Homo sapiens), P00352. Purified ALDH1A1, NADH fluorescence, propionaldehyde substrate. Potency, µM (titrated, usually from 75.3 µM), actives largely listed as inhibitors. 220,000 compounds, 7.3% hits
HPGD inh: qHTS Assay for Inhibitors of HPGD (15-Hydroxyprostaglandin Dehydrogenase) | purified HPGD, NADH fluorescence kinetic, PGE2 substrate | 150,000 compounds, 4.3% hits | Potency, µM, usual class: inhibitors
Target sequence (P15428 whole entry, looked up): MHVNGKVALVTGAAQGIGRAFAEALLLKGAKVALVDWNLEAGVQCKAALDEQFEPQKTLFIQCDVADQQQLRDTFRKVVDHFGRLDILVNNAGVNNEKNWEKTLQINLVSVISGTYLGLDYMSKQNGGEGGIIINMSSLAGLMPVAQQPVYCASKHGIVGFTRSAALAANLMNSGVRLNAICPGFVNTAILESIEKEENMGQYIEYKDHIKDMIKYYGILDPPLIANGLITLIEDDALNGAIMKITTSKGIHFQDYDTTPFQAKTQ
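NADH formation kinetics: reaction with 30 uM PGE2 and 1 mM NAD+ (final), 20 nM enzyme, Tris-HCl pH 8 with Tween 20, after 15 min compound preincubation at room temperature. Fluorescence change, last versus first of five reads.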
A number is an active result; [ ] = remark or other dose. Unless noted, the call rests on the fitted dose curve; in most records, active means well fitted inhibition curve with a large enough effect (not every such curve was filed as active); inconclusive means small, poorly fitted or top-dose-only effect, or another doubt; inactive means no such curve, though single readings can be large or run the other way.

O=C(NC1CCCC1)c1ccc2c(=O)n(Cc3ccccc3)c(SCc3cccc([N+](=O)[O-])c3)nc2c1 was read as Lamin A splicing inactive.
`Cc1cc(=O)oc2cc(O)c(O)cc12` gave Lamin A splicing inactive, Luc counter inactive, ALDH1A1 block inconclusive and HPGD inh inconclusive.
Screening CCCOC(=O)c1ccc(NC(=O)/C=C/c2cccs2)cc1 returned Lamin A splicing inactive, Luc counter inactive, PNC assembly inh inactive, ALDH1A1 block inactive and HPGD inh inconclusive.
Screening COc1ccc(-c2nnc(SCC(=O)Nc3cccc(F)c3)s2)cc1 returned Lamin A splicing inactive.
Screening NNC(=O)c1sc(-c2ccccc2)cc1N returned Lamin A splicing inactive, Luc counter inactive and ALDH1A1 block 28µM.
For CC(=O)OC1=CN(Cc2ccccc2)S(=O)(=O)c2ccccc21 the results were Lamin A splicing inactive.
Clc1ccccc1-c1nc(N/N=C/c2cccnc2)c2ccccc2n1 was read as Lamin A splicing inconclusive, IMPase cell inh inactive, Luc counter inactive, PNC assembly inh inconclusive, ALDH1A1 block inconclusive and HPGD inh 14.1µM.
`CCCc1ccc(OCc2nc(-c3ccc(NC(=O)c4cccs4)cc3)no2)cc1` gave Lamin A splicing inactive, Luc counter inactive, PNC assembly inh -90.8, ALDH1A1 block inactive and HPGD inh inconclusive.
`O=C(NC(=S)Nc1ccc(N2CCOCC2)cc1)c1ccc2c(c1)OCCO2` gave Lamin A splicing inconclusive, Luc counter inactive, PNC assembly inh inactive, ALDH1A1 block 20µM and HPGD inh inconclusive.
CC(=O)c1ccc(NC(=O)Cn2cnc3nc4c(cc3c2=O)CC(C)CC4)cc1 (stereo not given) was read as Lamin A splicing inactive.
`CCOC(=O)c1c(C)oc2c1c(C(c1ccccc1)N1CCOCC1)c(O)c1ccccc12` (stereo not given) gave Lamin A splicing inactive, IMPase cell inh inactive, Luc counter inactive, PNC assembly inh inactive, ALDH1A1 block 3.55µM and HPGD inh inconclusive.
`S=C(NCc1ccco1)Nc1cccc(Cl)c1` gave Lamin A splicing inconclusive, IMPase cell inh inactive, Luc counter inactive, PNC assembly inh inactive, ALDH1A1 block inconclusive and HPGD inh 11µM.
Screening C/C(=N\NC(=O)COc1ccc(C(C)(C)C)cc1)c1cc2ccccc2o1 returned Lamin A splicing inconclusive, Luc counter inactive, PNC assembly inh inactive, ALDH1A1 block inactive and HPGD inh inconclusive.
For Cc1ccc(C(=O)NC2CC3CCCC(C2)N3C(=S)NCc2ccco2)cc1 (stereo not given) the results were Luc counter inactive and ALDH1A1 block 22µM.
`O=C(N/N=C/c1cn(-c2ccccc2)nc1-c1cc2ccccc2o1)c1ccncc1` gave Lamin A splicing inconclusive, Luc counter inactive, PNC assembly inh inactive, ALDH1A1 block inactive and HPGD inh inactive.
Screening COc1ccc(NC(=O)COC(=O)CCCOc2ccc(Cl)cc2Cl)cc1 returned Lamin A splicing inactive, IMPase cell inh inactive, Luc counter inactive, PNC assembly inh inconclusive, ALDH1A1 block inactive and HPGD inh inactive.
`CC(C)(CNc1ccc([N+](=O)[O-])cc1C#N)N1CCOCC1` gave Lamin A splicing inconclusive, Luc counter inactive and ALDH1A1 block 2.2µM.
`CCOc1ccc(S(=O)(=O)Nc2cc(S(=O)(=O)N(CC)CC)ccc2N2CCCC2)cc1` gave Lamin A splicing inactive, Luc counter inactive, PNC assembly inh -121, ALDH1A1 block 0.79µM and HPGD inh inactive.
COCCn1c(=O)c(-c2cccs2)nc2cnc(Oc3cccc(Cl)c3)nc21 was read as Luc counter inactive, ALDH1A1 block inconclusive and HPGD inh inconclusive.
